High-throughput results: PubChem BioAssay, National Center for Advancing Translational Sciences (NCATS)
Pf Dd2 inh = blocks in vitro growth of P. falciparum Dd2; Potency, µM (series often up to 28.9 µM), without a hit: at the highest dose activity, negative = inhibition, usual class: inhibitors; AID 1347417; P. falciparum Dd2 growth, SYBR Green, 72 h; 4.3% of 120,000 active; active means well fitted inhibition curve with a large enough effect;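 further: plate controls were DMSO vehicle for no effect and reference drug for full effect; nearly all actives have a fitted effect of over 65% in size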
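Readout: SYBR Green fluorescence, 485 nm excitation, 535 nm emission, after ~16 h lysis at 37C. Before that, Dd2-infected red cells (2.5% hematocrit) grew 72 h with compound, 29 uM top final concentration.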
* marks the source's active call; other numbers are inactive results; i = inactive; [ ] = remark or other dose. The full list was thinned out, with hits kept by preference. Potency means the concentration at half of the fitted maximal effect.

SMILES	Pf Dd2 inh
COc1ccc(-c2ccc3nnc(CNC(=O)c4ccccc4F)n3n2)cc1	i
O=C1COc2ccc(Nc3ccccc3)nc2CN1CCOc1ccccc1	-9%[44.1 µM]
O=c1oc2ccc(Br)cc2cc1-c1csc(-c2ccccc2)n1	23%
COc1cc(OC)c(C2C=C(c3ccc(C)cc3)Nc3c(C(=O)Nc4ccccc4)cnn32)cc1OC (stereo not given)	10µM*
O=C(Nc1cccc(F)c1)C1CCN(C(=O)c2ncn3c2COC(c2ccccc2)C3)CC1 (stereo not given)	-3%
COc1cccc(-c2cc(C(=O)O)cc(S(=O)(=O)NC(C)C)c2)c1	-3%
CNC(=O)N1CCCCCCNC(=O)[C@@H]2CCCC[C@@H]21	6%
Cn1ncc2c(N3CCN(c4cccc(Cl)c4)CC3)ncnc21	8%
CN(Cc1ccccc1)C1CCc2ccccc21 (stereo not given)	-17%[44.1 µM]
COC[C@@H]1CN(C(=O)Cc2cccc(F)c2)C[C@H]1c1ccncc1	12%
COc1cc(F)c(-c2nccn2CC(O)c2ccccc2)cc1OC (stereo not given)	-24%
COc1ccc(C2Cn3cnc(C(=O)N4CCC(C(=O)Nc5ccccc5F)CC4)c3CO2)cc1 (stereo not given)	11µM*
CC(=O)NC1(C)CCN(Cc2cnc(-c3ccccc3)s2)CC1	-8%[44.1 µM]
CC(C)OCCCN1C(=O)c2[nH]nc(-c3ccccc3O)c2C1c1cccc(OCc2ccccc2)c1 (stereo not given)	5.6µM*
CC(C)c1nc2c(c(-c3ccc(O)cc3)n1)CN(C(=O)c1ccc(C(F)(F)F)cc1)CC2	i
Nc1ccsc1C(=O)N[C@H](Cc1ccncc1)C1CC(O)C1 (stereo not given in full)	-3%
COc1ccc(Nc2ncc3c(n2)CCN(Cc2cc(Br)cs2)C3)c(OC)c1	46%
Cn1c(=O)c2ccnn2c2ccc(C(=O)Nc3ccc(N4CCOCC4)cc3)cc21	i
CC1(C)CNC(=O)c2nc(CCN3CCCc4ccccc43)[nH]c2C1	-6%
O=C(c1ccc(OC(F)(F)F)cc1)N1CCN(c2cc(-c3ccccc3)[nH]n2)CC1	i
O=c1oc2c3c(ccc2c2ccccc12)OCN(Cc1ccccc1Cl)C3	5.6µM*
COc1ccccc1Nc1ncc2c(n1)CCN(Cc1cc(F)cc(F)c1)C2	28%
Cc1ccc(COC(=O)c2[nH]c3c(c2C)C(=O)CC(c2ccc(Cl)cc2)C3)cc1 (stereo not given)	-6%
O=C1NC2(CCN(Cc3ccccc3)C2)COc2ccccc21 (stereo not given)	10µM*
NC1CCN(C(=O)C2CCN(c3nc(-c4ccccc4)nc4c3CCC4)CC2)C1 (stereo not given)	-4%
SMILES	Pf Dd2 inh
CNC(=O)[C@@H]1CN(C(=O)c2cnn(C)c2)C[C@H]1COC	-1%
O=C(CCn1cc(Cl)cn1)N1CCOC(c2ccc(Cl)cc2)C1 (stereo not given)	-11%
CC(=O)Nc1cccc(OCc2nc3c(n2Cc2ccccc2)C(=O)N(Cc2ccccc2F)CCN3)c1	i
Cc1nn(-c2ccc(C(C)(C)C)cc2)c(C)c1[C@@H]1C=C[C@@H](NC(=O)COCC(=O)O)C1	2%[44.1 µM]
Cc1cc(S(=O)(=O)N[C@@H]2CCOC[C@H]2Oc2ccccn2)c(C)s1	-23%
Cc1cccc(NC(c2ccccc2C)c2ccc3ccc(C)nc3c2O)n1 (stereo not given)	5µM*
CCOc1ccc(NC(=O)Cn2cc(C(=O)c3ccc(F)cc3)c(=O)c3cc4c(cc32)OCCO4)cc1	9%
Cc1ccccc1-c1nc(N2CCOCC2)cc2c1CN(Cc1ccccc1)C2=O	61%[44.1 µM]
Fc1ccccc1CN1CCOC[C@H](Oc2cnccn2)C1	-16%[44.1 µM]
CCOc1ccc(S(=O)(=O)c2cn(Cc3cc(C)ccc3C)c3ccc(OCC)cc3c2=O)cc1	10µM*
COc1ccccc1NC(=O)c1c(NC(=O)COc2ccccc2)sc2c1CCCCC2	-3%
COc1ccc2c(c1)c(=O)c(S(=O)(=O)c1ccc(Cl)cc1)cn2C	-28%
COc1ccccc1N1CCN(C(=O)CCS(=O)(=O)c2cc(Br)cc3c2N(C(C)=O)CC3)CC1	i
O=C1CC(c2noc(-c3cc(F)ccc3F)n2)CN1c1ccc(F)cc1 (stereo not given)	4%
CN1CC2(CCN(C(=O)CC3CCCCC3)CC2)CC1C(=O)N1CCOCC1 (stereo not given)	-2%
CS(=O)(=O)N1CCCCCCNC(=O)[C@@H]2C[C@@H](c3nc(-c4cccnc4)no3)C[C@@H]21	i
COC(=O)CCNC(=O)C1c2ccccc2C(=O)N(CC(C)C)C12CCCCC2 (stereo not given)	-16%
Nc1cccn2nc(-c3ccccc3)nc12	-9%
COc1ccc(C(=O)N[C@@H]2CN(S(C)(=O)=O)C[C@H]2CN(C)C)cc1OC	23%
CCCc1ccc(S(=O)(=O)NC2CCN(c3ccc(=O)n(CC4CC4)n3)CC2)cc1	i
COCCOc1cc(C)c2c(c1C)C[C@H]([C@H](C)C(=O)Nc1ccccn1)CC2	13µM*
CCCCNC(=O)Cc1csc2nc(C)c(-c3cc(C)n(-c4cccc(Cl)c4)n3)c(=O)n12	7.9µM*
CSc1ncccc1C(=O)N[C@@H]1CCOC[C@H]1Oc1ccc(C#N)cc1	-10%
CCCCc1nn(CC(=O)N2CCC(COC)C2)c(=O)n1Cc1ccccc1 (stereo not given)	-7%
c1cc(-c2ncon2)cc(N2CCc3nc[nH]c3C2)n1	-6%
SMILES	Pf Dd2 inh
COc1ccc(C(=O)Nc2nc3n(n2)C(c2ccc(F)cc2)C=C(c2ccc(Cl)cc2)N3)cc1 (stereo not given)	5µM*
COC(=O)[C@@H]1Cc2c([nH]c3ccccc23)[C@H]2C[C@@H](NCc3cccnc3)C[C@@H](c3ccccc3)N21	-23%
CC1=C(C(=O)OC(C)C)C(c2ccccc2F)N2C(CC(=O)N3CCCC3)=CSC2=N1 (stereo not given)	i
O=C(c1cccs1)N1CC(c2noc(C3CCCN3CC3CC3)n2)C1 (stereo not given)	4µM*
COc1ccc(C(=O)N[C@@H]2CCC[C@@H]2C(=O)NCc2cc(OC)ccc2OC)cc1	-5%
COc1ccc(Nc2ncc3c(n2)CCN(Cc2ccc(Br)s2)C3)c(OC)c1	10µM*
CN1C(=O)C(CC(=O)N2CCCC2)Sc2ncccc21 (stereo not given)	i
COCc1noc([C@@H]2CN(Cc3ccc(F)c(OC)c3)C[C@H]2C(N)=O)n1	-1%
COc1ccc(-n2c(SCC(=O)NC3CCCCC3)nc3c([nH]c4ccccc43)c2=O)cc1	10µM*
COCCN1C(=O)c2ccccc2C(C(=O)Nc2ccccc2O)C12CCCC2 (stereo not given)	i
CN1CCC(N(C)C(=O)CCC[C@@H]2[C@H]3CCCN4CCC[C@@H](CN2Cc2ccccc2)[C@@H]34)CC1	-12%
CC(=O)N1CCC(NC[C@H]2COCc3nc4cc(F)ccc4n32)CC1	-10%[44.1 µM]
CC(C)C(=O)N1CCC2(CC1)CC(N(Cc1ccccc1)C1CC1)CCO2 (stereo not given)	-23%
